About 180 (0.064%) of roughly 280,000 compounds were called active. The list comes from a sample in which actives are over-represented; it also holds similar structures and randomly drawn compounds. Unmarked numbers belong to inactive results. Calls come from the whole dose curve; as a rule, active = well fitted inhibition curve with a large enough effect; inconclusive = small, poorly fitted or top-dose-only effect, or effect the other way; inactive = flat fitted curve, though single readings scatter.
These compounds were tested against Thyroid hormone receptor beta (Homo sapiens) (UniProt P10828) (assay: qHTS for Inhibitors of the Interaction of Thyroid Hormone Receptor and Steroid Receptor Coregulator 2). Settings: TRbeta-SRC2 peptide binding, fluorescence polarization, receptor liganded with 1 µM T3; series mostly up to 106 µM; activity change, negative = inhibition: at the top concentration.
Chain of Thyroid hormone receptor beta (Homo sapiens) (P10828 whole entry, looked up): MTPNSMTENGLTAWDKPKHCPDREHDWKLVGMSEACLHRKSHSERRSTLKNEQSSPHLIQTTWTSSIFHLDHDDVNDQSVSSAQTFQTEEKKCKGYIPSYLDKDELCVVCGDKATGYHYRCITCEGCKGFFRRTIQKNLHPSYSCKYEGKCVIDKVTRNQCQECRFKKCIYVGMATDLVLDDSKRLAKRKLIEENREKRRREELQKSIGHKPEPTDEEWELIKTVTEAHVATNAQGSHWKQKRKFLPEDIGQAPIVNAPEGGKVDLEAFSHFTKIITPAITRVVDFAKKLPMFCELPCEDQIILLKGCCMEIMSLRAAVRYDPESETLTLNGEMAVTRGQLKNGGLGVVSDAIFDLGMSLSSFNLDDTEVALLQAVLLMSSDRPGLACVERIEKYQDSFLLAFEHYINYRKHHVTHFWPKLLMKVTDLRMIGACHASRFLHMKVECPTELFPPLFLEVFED
Source text: NIH Molecular Libraries Probe Production Network [MLPCN]
NIH Chemical Genomics Center [NCGC]
Assay Provider: R. Kip Guy, St. Jude Children's Research Hospital
Thyroid receptor (TR) regulates many homeostatic processes including basal metabolism, cardiovascular function, body weight, and lipid trafficking. TR modulators are potential therapeutics for obesity and hyperlipidemias but current thyroid analogs have undesirable side effects, particularly cardiac stimulation. To identify inhibitors that specifically prevent the interaction of TR with the steroid receptor coregulator 2 (SRC2), a fluorescence polarization assay was screened. This assay detects interaction of the ligand-binding domain of human TRb with a Texas Red labeled SRC2 peptide, corresponding to a 20 amino acid region of the nuclear receptor interaction domain (Arnold et al., 2006). Small molecule inhibitors that block the interaction of TR and SRC2 are detected by a decrease in fluorescence polarization.
Arnold, L. A.; Estebanez-Perpina, E.; Togashi, M.; Shelat, A.; Ocasio, C. A.; McReynolds, A. C.; Nguyen, P.; Baxter, J. D.; Fletterick, R. J.; Webb, P.; Guy, R. K. A high-throughput screening method to identify small molecule inhibitors of thyroid hormone receptor coactivator binding. Sci STKE 2006, p 13.
NCGC Assay Protocol Summary:
For screening, 5 uL/well 0.6 uM TRb and 20 nM SRC2 Texas Red in protein buffer (20mM Tris hydrochloride, 100mM NaCl, 10% glycerol, 1mM EDTA, 0.01% NP-40, 1mM DTT, 1uM T3 and 5% DMSO) was dispensed into black solid 1536-well plates (Grenier) using a solenoid-based dispenser. Following transfer of 23 nL compound or DMSO vehicle by a pin tool, the plates were centrifuged 15 s at 1000 RPM and incubated 5 hr at ambient temperature. The plates were read by an Envision (Perkin Elmer) to detect fluorescence polarization of SRC2 Texas Red (555 nm excitation and 632 nm emission). Data were normalized to unbound (all components except TRb) and bound SRC2 Texas Red controls. In this assay, we provide % activity data for each concentration as well as potencies for the active compounds.
Keywords: NIH Roadmap, MLPCN, MLI, MLSMR, qHTS, NCGC, qHTS, thyroid hormone receptor, steroid receptor coactivator, fluorescence polarization
Note: nearly all actives have a fitted effect of over 50% in size.
Potency is the fitted concentration of half-maximal effect.
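Throughout, for activity change, negative = inhibition: plate controls were bound peptide for no effect and peptide without receptor for full effect.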

| Compound | activity change, negative = inhibition | Potency |
| --- | --- | --- |
| Cc1cc2c(cc3c(SCc4cccc(Cl)c4)nnc(C)n32)o1 | 7.69% |  |
| Cc1ccc(NC(=O)c2nc(S(=O)(=O)Cc3cccc(C)c3)ncc2Cl)cc1 | -0.903% |  |
| CCOCCCNC(=O)c1c(NC(=O)Cc2coc3ccc(C)cc23)sc2c1CCC2 | -6.01% [at 53 µM] |  |
| O=C(Nc1c(C(=O)N2CCN(c3ccc(F)cc3)CC2)oc2ccccc12)c1ccco1 | 5.17% |  |
| CCOc1cccc(NC(=O)CSc2ncc(-c3ccc(Cl)cc3)[nH]2)c1 | 8.96% |  |
| COc1cc(NC(=O)c2noc3c2CSc2ccccc2-3)cc(OC)c1OC | 3.67% |  |
| COC(=O)c1ccc(NC(=O)CSc2n[nH]c(-c3ccccc3)n2)cc1 | 1.11% |  |
| COc1ccc(Cl)cc1NC(=O)c1sc2nc3c(cc2c1N)CN(C)CC3 | 0.478% |  |
| Cc1cccc(NC(c2cccc(F)c2)c2ccc3ccc(C)nc3c2O)n1 (centres undefined) | 0.0507% |  |
| C[Si](C)(C)N[Si](C)(C)C | 2.92% [at 201 µM] |  |
| CCc1cccc(C)c1Nc1c(-c2ccc(N(C)C)cc2)nc2ncccn12 | 7.62% |  |
| Cc1ccc(NC(=O)CN2C(=O)C(c3ccc(F)cc3)=NC23CCCCCC3)c(C)c1 | -0.31% |  |
| CCN1CCN(c2ncc3c(n2)CC(c2ccccc2O)CC3=O)CC1 (centres undefined) | 4.08% |  |
| O=C(N/N=C/c1c(Cl)[nH]c2ccccc12)c1sc2ccccc2c1Cl | 0.527% |  |
| Cc1ccc(-c2nc3ccccn3c2Nc2c(C)cccc2C)o1 | 2.13% |  |
| CCOC(=O)c1ccc(N2C(=O)c3n[nH]c(-c4ccco4)c3C2c2ccc(O)cc2)cc1 (centres undefined) | -1.97% |  |
| Cc1ccc(NC(=O)c2oc3ccc(S(=O)(=O)N4CCCCC4)cc3c2C)cc1Cl | -6.34% |  |
| COc1ccc(-c2onc(C)c2C)cc1S(=O)(=O)NCC1CCN(Cc2cccc(F)c2)CC1 | 2.95% |  |
| O=C(CSc1nc2nccnc2c(=O)n1CCc1c[nH]c2ccccc12)Nc1ccccc1F | -1.34% |  |
| COc1ccc(-c2cn3c(n2)sc2cc(C(=O)Nc4ccccc4F)ccc23)cc1 | 0.784% |  |
| O=C(/C=C/c1ccccc1[N+](=O)[O-])NCC1CCCO1 (centres undefined) | 1.44% |  |
| CCCOc1ccc(N/C=C/C(=O)C(C)(C)C)cc1 | 4.71% |  |
| COc1cccc(-n2cc(C(=O)NCc3cccc(Cl)c3)c3ccccc3c2=O)c1 | 5.09% |  |
| CCOc1ccc(-c2cc(C)n3nc(C(=O)Nc4ccc(C)c(C)c4)cc3n2)cc1 | 3.95% |  |
| COc1ccc2cc(CNc3ccc(OC)c(OC)c3)c(=O)n(CC(=O)Nc3ccccc3F)c2c1 | -2.35% |  |

| Compound | activity change, negative = inhibition | Potency |
| --- | --- | --- |
| COc1ccccc1N1CCN(CCCNC(=O)c2cnn(-c3ccccc3Cl)c2C2CCN(C(=O)OC(C)(C)C)CC2)CC1 | 5.02% |  |
| CC(=O)OC1=C(C(C)=O)N(Cc2ccccc2)S(=O)(=O)c2ccccc21 | -0.701% |  |
| CCOC(=O)c1cnc2c(C)cc(C)cc2c1Nc1ccc(N2CCOCC2)cc1 | 4.22% |  |
| Cc1cccc(NC(=O)CN(c2ccc(C(C)C)cc2)S(=O)(=O)c2c(C)nn(C)c2C)c1C | 1.49% |  |
| Cc1ccc(CN2CCc3nc(N4CCN(C)CC4)ncc3C2)cc1 | -3.16% |  |
| Cc1ccccc1OCc1ccc(-c2nc(C#N)c(N3CCCCC3)o2)o1 | 0.495% |  |
| O=C1CSC2(C(=O)N(Cc3ccccc3)c3ccccc32)N1c1cccc(F)c1 (centres undefined) | 3.71% |  |
| COc1ccc(-c2nc(C)c(CCNC(=O)c3ccc(C(F)(F)F)cc3)s2)cc1OC | 0.0329% |  |
| COc1ccc2c(c1)c(N1CCCC1=O)c(C(=O)Nc1ccc(OC)c(Cl)c1)n2C | 3.35% |  |
| COc1ccc(-c2noc(CSc3nc(C)cc(=O)[nH]3)n2)cc1OC | -6.31% |  |
| Cc1cccc(N2CCN(C(=O)CCn3c(=O)c4cccn4c4cccnc43)CC2C)c1 (centres undefined) | 4.81% |  |
| COc1ccc(-c2cn3nc(N4CCC(C(=O)Nc5cccc(C)c5C)CC4)sc3n2)cc1 | 2.88% |  |
| Cc1ccc2nc(-c3ccc(O)cc3)c(Nc3ccc4c(c3)OCO4)n2c1 | -5.88% |  |
| CN(C)c1ccc(N/C=C/C(=O)C(F)(F)F)cc1 |  | 44.7 µM (active) |
| Cc1cccc(OCCSc2nc3ccccc3n2CC(=O)N2CCCCC2)c1C | -1.35% |  |
| CCOc1ccc(N(Cc2ccccc2)C(=O)c2nc(S(C)(=O)=O)ncc2Cl)cc1 | -7.22% |  |
| Cc1cc(C)cc(NC(=O)CSc2oc(-c3ccccc3)nc2S(=O)(=O)c2ccc(Cl)cc2)c1 | 3.51% |  |
| Cc1ccc(Nc2c(-c3ccc(N(C)C)cc3)nc3nc[nH]n23)cc1 | 2.09% |  |
| O=C(/C=C/c1ccccc1[N+](=O)[O-])OC1CCCCC1=O (centres undefined) | 0.395% |  |
| COc1ccc(N=C(C)c2sc3ccccc3c2O)cc1 | 1.68% |  |
| Cc1cc(=O)n(CC(=O)Nc2cccc([N+](=O)[O-])c2)c(-n2nc(C)cc2C)n1 | 3.16% |  |
| Cc1cccc(N2CCN(C3=C(c4ccccc4)C(=O)c4ccccc43)CC2)c1C | -3.14% |  |
| COCCOC(=O)c1sc(=S)n(CCOC)c1N |  | 39.8 µM (active) |
| CCOC(=O)N1CCc2c(sc(NCc3cccc(F)c3)c2C(=O)Nc2ccccc2OCC)C1 | -2.15% |  |

Reference: PubChem BioAssay AID1469 (National Center for Advancing Translational Sciences (NCATS), 2008)
